High-throughput results: PubChem BioAssay, National Center for Advancing Translational Sciences (NCATS)
Sampled rows, rich in hits. Any-hit rate of the full collection: about 5.5%.
MBNL1 CUG block: blocks human MBNL1 binding to CUG repeat RNA; Q9NR56; TR-FRET MBNL1-His/biotin-(CUG)12 binding, 665/545 ratio; Potency, µM (highest dose often 57.5 µM), for inactives: at the top dose activity change, negative = inhibition, most hits filed as inhibitors; 280,000 tested, 0.036% active; AID 2675; active means well fitted inhibition curve with a large enough effect in the signal ratio, with a control signal flat, not every such curve was filed as active; inconclusive means small, poorly fitted or top-dose-only effect, or effect the other way, or a change in a side signal; inactive means no such curve, though single readings can be large or run the other way; the % refers to the signal ratio; further: potency means the concentration at half of the fitted maximal effect; on the % scale 0 is the no-effect control and ±100 the full control effect
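MBNL1-His + Biotin-(CUG)12, cpd titration 92 nM–58 uM; Tb anti-His Ab 0.055 ng/ul, SA-XL665 5 nM (final); 60 min RT; ratiometric 665/545 nm, Ex 340 nm; normalized to buffer and full-complex controls.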
CBFb RUNX1 block: blocks binding between human CBF-beta and RUNX1. AID 1477. 230,000 tested, under 10 active. Potency, µM (titrated, usually from 59.8 µM), for the others: at the highest dose activity, negative = inhibition, most hits filed as inhibitors. AlphaScreen CBFb-His/RUNX1-biotin binding, biochemical; further: % of control where 0% means no effect
Target sequence (Q01196 whole entry, looked up): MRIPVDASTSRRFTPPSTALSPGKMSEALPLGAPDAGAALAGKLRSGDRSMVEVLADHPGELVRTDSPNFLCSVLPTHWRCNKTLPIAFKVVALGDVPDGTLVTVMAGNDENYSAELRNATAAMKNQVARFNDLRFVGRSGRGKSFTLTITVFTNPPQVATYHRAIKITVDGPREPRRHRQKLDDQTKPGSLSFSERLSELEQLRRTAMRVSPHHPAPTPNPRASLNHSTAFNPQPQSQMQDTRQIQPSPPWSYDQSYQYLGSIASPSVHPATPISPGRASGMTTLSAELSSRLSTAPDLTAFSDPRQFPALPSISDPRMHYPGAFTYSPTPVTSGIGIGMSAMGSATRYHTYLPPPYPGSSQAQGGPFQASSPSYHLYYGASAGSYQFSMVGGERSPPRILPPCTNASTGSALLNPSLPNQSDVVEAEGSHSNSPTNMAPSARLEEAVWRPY
Target sequence (Q13951 whole entry, looked up): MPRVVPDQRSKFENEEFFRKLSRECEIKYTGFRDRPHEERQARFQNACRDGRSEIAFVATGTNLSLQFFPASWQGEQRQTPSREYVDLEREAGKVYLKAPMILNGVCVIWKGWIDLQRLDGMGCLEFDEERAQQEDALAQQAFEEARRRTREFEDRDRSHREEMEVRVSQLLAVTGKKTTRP
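CBF-beta (His) and RUNX1 (biotin), 30 nM each; 20 min preassociation; + compound, 15 min; + beads 50 ng each (Ni, streptavidin), 90 min; RT; AlphaScreen read.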
RORgamma inh: blocks mouse ROR gamma transcriptional activity; Drosophila S2 Gal4-RORgamma UAS-luciferase reporter, 20 h; P51450; 310,000 tested, 5.4% active; Potency, µM (series often up to 53.6 µM), without a hit: at the top dose activity change, negative = inhibition, actives largely listed as inhibitors; further: potency means the concentration at half of the fitted maximal effect; on the % scale 0 is the no-effect control and ±100 the full control effect; nearly all actives have a fitted effect of over 60% in size
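A Gal4/UAS one-hybrid system in insect cells: metallothionein-promoter Gal4–ROR gamma fusion plus Photinus luciferase reporter. Copper sulfate 700 uM final, 20 hr ambient incubation, luminescent detection after 10 min with reagent.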
CtBP-E1A inh: inhibitors of CtBP/E1A interaction; AlphaScreen GST-E1A/His-CtBP binding, 1536-well; active compounds read low; activity change, % (test concentration not listed); 340,000 tested, 0.49% active; AID 651724; in the data active means activity change below about -65%; inconclusive means mostly about -30% to -63%; further: on the % scale 0 is the no-effect control and ±100 the full control effect
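Homogeneous bead-based format: GST-tagged E1A captured on glutathione donor beads, His-tagged CtBP on nickel acceptor beads; compounds precede bead addition by 2 h at 37 °C.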
VP16 counter: counter-screen for ROR gamma inhibitors: Gal4-VP16 reporter; Potency, µM (titrated, usually from 53.6 µM), inactives show at the highest dose activity, negative = inhibition, usual class: inhibitors; Drosophila S2 Gal4-VP16 UAS-luciferase, luminescence, 20 h; AID 2546; 310,000 tested, 3.5% active;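 further: Gal4-VP16 expression switched on by copper sulfate through the metallothionein promoter; potency means the concentration at half of the fitted maximal effect; on the % scale 0 is the no-effect control and ±100 the full control effect; nearly all actives have a fitted effect of over 50% in size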
Six1-Eya2 inh: inhibitors of human Six1/Eya2 interaction; Q15475+O00167; AlphaScreen GST-Six1/His-Eya2 binding, biochemical; active compounds read low; activity change, % (test concentration not listed); 360,000 tested, 0.56% active; AID 651725; in the data active means activity change below about -65%; inconclusive means mostly about -30% to -63%; further: on the % scale 0 is the no-effect control and ±100 the full control effect
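Compounds are tested against tagged Six1 and Eya2 proteins bridged by glutathione donor and nickel acceptor beads; after a one-hour incubation at 37 °C without light, AlphaScreen emission is recorded.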
Active calls of the source: *; ? = inconclusive; nt = not tested or not shown; ! = a repeat was not active; [ ] = another dose, or the depositor's remark. Unless noted, the call rests on the fitted dose curve; in most records, active means well fitted curve in the direction sought with a large enough effect; inconclusive means small, poorly fitted or top-dose-only effect, or another doubt; inactive means no such curve, though single readings can be large; an effect the other way counts as inactive or inconclusive.

SMILES	MBNL1 CUG block	CBFb RUNX1 block	RORgamma inh	CtBP-E1A inh	VP16 counter	Six1-Eya2 inh
O=C(Cc1ccc(Cl)c(Cl)c1)N1CCCC[C@H]1CN1CCCC1	nt	2.3%[21.7 µM]	-18.0%	nt	-3.1%	nt
CC(C)C[C@H](NC(=O)CNC(=O)[C@H](CCC(N)=O)NC(=O)[C@H](Cc1ccc(O)cc1)NC(=O)[C@@H](NC(=O)[C@H](Cc1ccc(O)cc1)NC(=O)CNC(=O)[C@@H](N)CCCN=C(N)N)C(C)C)C(=O)O	nt	-7.0%	-0.2%	nt	0.7%	nt
CC(C)[C@H](CO)Nc1nc(Nc2cccc(Cl)c2)c2ncn(C(C)C)c2n1	nt	1.2%[21.7 µM]	14.1µM*	nt	-0.2%	nt
CC1CCCC(C)N1c1nnc(NC(=O)Cn2c(=O)oc3ccccc32)s1 (stereo not given)	?	-18.4%	?	-2.6	14.1µM*	0.5
C[C@@]12CCC(=O)C[C@@H]1CC[C@@H]1[C@@H]2CC[C@]2(C)C(=O)CC[C@@H]12	nt	5.1%	-6.7%	nt	4.6%	nt
CC=C(C)C(=O)O[C@H]1C(C)=C2[C@@H]3OC(=O)[C@@](C)(O)[C@@]3(O)[C@@H](OC(=O)CCC)C[C@](C)(OC(C)=O)[C@@H]2[C@@H]1OC(=O)CCCCCCC	nt	19.2%	nt	nt	nt	nt
CCC(C)n1c(O)c(C=NCCc2ccccc2)c(=O)[nH]c1=S (stereo not given)	3.6%	-1.6%	10µM*	2.9	?	-7.0
CC(C)(C)c1ccc(C(=O)NC(=S)Nn2cnnc2)cc1	-22.9%	-1.0%	14.1µM*	3.2	?	-3.2
C[n+]1c(-c2ccccc2)c2cc(N)ccc2c2ccc(N)cc21	?	nt	?	?	12.6µM*	-19.6
COc1cc(C(=O)NC(=S)N2C[C@H]3C[C@H](C2)c2cccc(=O)n2C3)cc(OC)c1OC	0.5%	nt	-42.1%	-1.3	-4.9%	6.4
O=C1OC(c2cc(I)c(O)c(I)c2)(c2cc(I)c(O)c(I)c2)c2ccccc21	nt	?	-16.6%	nt	?	nt
COc1ccc(OC)c(N2C(=O)NC(=O)/C(=C\c3ccc([N+](=O)[O-])s3)C2=O)c1	nt	-25.7%	6.31µM*	?	?	-66.9*
C=C1C(=O)O[C@@H]2C[C@@H](C)[C@H]3C=CC(=O)[C@]3(O)C[C@@H]12	-0.1%	14.6%	7.08µM*	2.3	?	-5.1
CN(C)C(=O)Nc1ccc(-n2nc(C(C)(C)C)oc2=O)c(Cl)c1	nt	9.7%	23.8%	nt	-18.3%	nt
CCCCCC(=O)N[C@@H](c1ccccc1)[C@@H](O)C(=O)O[C@H]1C[C@@]2(O)[C@@H](OC(=O)c3ccccc3)C3[C@](C)(C(=O)[C@H](O)C(=C1C)C2(C)C)[C@@H](OC1OCC(O)C(O)C1O)C[C@H]1OC[C@@]31OC(C)=O (stereo not given in full)	6.8%	nt	-15.3%	-21.6	-24.8%	-89.7*
Cc1ccc(C(C)C)c(OCCn2c(=O)oc3ccccc32)c1	-13.7%	-0.6%	10µM*	61.2	?	12.5
N#CC(C(=O)C12CC3CC(CC(C3)C1)C2)c1nc2ccccc2[nH]1 (stereo not given)	4.2%	-8.4%	3.98µM*	-2.8	10µM*	4.7
C=CCc1c(C)[nH]c(=S)c(C#N)c1C	8.3%	1.2%	6.31µM*	2.8	?	-7.8
COC(=O)C(O)C(O)(CCC(C)C)C(=O)OC1C(OC)=CC23CCCN2CCc2cc4c(cc2C13)OCO4 (stereo not given)	nt	4.9%	0.126µM*	nt	?	nt
NCCCC[C@H](NC(=O)[C@H](Cc1ccccc1)NC(=O)[C@H](CCCN=C(N)N)NC(=O)[C@@H](N)Cc1ccc(O)cc1)C(N)=O	nt	11.9%	nt	nt	nt	nt
O=C(NC(=S)N1C[C@H]2C[C@H](C1)c1cccc(=O)n1C2)c1ccc(Cl)cc1	-4.7%	nt	4.47µM*	2.4	?	3.3
O=c1c2ccc(Cl)cc2[nH]c(=S)n1-c1cccnc1	-5.8%	4.8%	14.1µM*	-2.8	?	-11.3
CCC(C)n1c(O)c(/C=N/Nc2ccccc2)c(=O)[nH]c1=S (stereo not given)	26.0%	7.8%	14.1µM*	-0.9	6.31µM*	12.6
N#CSCC(=O)N1c2ccccc2CCc2ccccc21	-9.4%	1.9%	11.2µM*	-20.2	?	-11.2
C=C(C)C1CCC(C)=CC1c1c(O)cc(O)cc1CCCCC (stereo not given)	nt	6.9%	?	nt	-2.8%	nt
SMILES	MBNL1 CUG block	CBFb RUNX1 block	RORgamma inh	CtBP-E1A inh	VP16 counter	Six1-Eya2 inh
C=C(C)[C@]12C[C@@H](C)[C@@]34OC(Cc5ccccc5)(O[C@@H]1[C@@H]3C=C(COC(=O)Cc1cc(OC)c(O)cc1I)C[C@]1(O)C(=O)C(C)=C[C@@H]41)O2	nt	7.8%	8.0%	nt	?	nt
O=c1c2ccccc2[nH]c(=S)n1-c1ccc(Br)cc1	?	4.3%	0.891µM*	-0.1	1.41µM*	9.6
C/C=C(\C)C(=O)OC1C(C)=C2C(C1OC(=O)CCCCC)C(C)(OC(C)=O)CC(OC(=O)CCC)C1(O)C2OC(=O)C1(C)O (stereo not given)	1.4%	1.0%	?	nt	17.8µM*	nt
COC(=O)C[C@@](O)(CCC(C)(C)O)C(=O)O[C@@H]1C(OC)=C[C@]23CCCN2CCc2cc4c(cc2[C@@H]13)OCO4	nt	9.9%	0.0891µM*	nt	0.112µM*	nt
COc1ccc2nc(/N=C/c3c(O)n(-c4cccc(Cl)c4)c(=O)[nH]c3=O)sc2c1	-6.3%	-11.3%	-26.8%	?	-4.5%	-70.8*
COc1ccc(Cn2c(=O)oc3ccc(C)cc32)cc1OC	-7.3%	5.1%	18.2%	10.8	?	15.8
CO/C1=C\C(C)=C\[C@@H](C)[C@@H](O)[C@@H](C)C/C(C)=C/C=C/[C@H](OC)[C@@H]([C@@H](C)[C@@H](O)[C@H](C)[C@@]2(O)C[C@@H](O)[C@H](C)C(C(C)C)O2)OC1=O (stereo not given in full)	nt	14.6%	6.31µM*	nt	7.08µM*	nt
Cc1ccc(C(=O)n2c(N)nc3ccccc32)cc1	-10.2%	-1.7%	1.58µM*	1.5	6.31µM*	1.2
O=c1c2cc(Br)ccc2[nH]c(=S)n1-c1ccccc1	-3.8%	11.8%	-1.2%	6.3	-8.5%	7.8
C=C1C(=O)OC2CC3(C)OC3CCC(C)=CC(OC(C)=O)C12 (stereo not given)	nt	nt	nt	10.2	nt	1.9
O=C(Nc1ccc(Cl)cc1)N1CC2CC(C1)c1cccc(=O)n1C2 (stereo not given)	-1.7%	nt	8.5%	7.9	9.9%	-1.0
O=C(O)C(Cl)Br (stereo not given)	nt	3.8%[21.7 µM]	8.5%	nt	1.3%	nt
S=C1CN=C(c2ccccc2Cl)c2cc(Cl)ccc2N1	9.2%	-11.8%	7.94µM*	-0.4	7.08µM*	-8.9
CC(C)[C@H](NC(=O)[C@H](CC(=O)O)NC(=O)[C@H](Cc1ccccc1)NC(=O)[C@@H](C)NC(=O)[C@@H](N)Cc1ccc(O)cc1)C(=O)N[C@H](C(=O)NCC(N)=O)C(C)C	nt	2.3%	3.7%	nt	1.7%	nt
COc1ccc(-c2cc(=NCCCCCC(=O)O)c3cc(C)ccc3o2)cc1	?	-3.9%	11.2%	-90.4*	-11.7%	-83.0*
